Assay results from PubChem BioAssay AID1508602 (The Scripps Research Institute Molecular Screening Center, 2020).
“And” between values parts separate entries of the source, which are not always exact repeats. Equal values may be shown once. The whole screen tested about 650,000 compounds, of which about 6,800 (1%) were called active. This is one part of a sample in which actives are shown more often than they occur. Values without a mark were called inactive. Cut-off read from the data, not from the text of the source: active = activation above about 4.9%; inactive = the rest.

target: G-protein coupled receptor 151 (Homo sapiens) (UniProt Q8TDV0); experiment: activates the human receptor GPR151, primary screen, cell-based, PathHunter beta-arrestin, luminescence (AID 1508602); conditions: PathHunter beta-arrestin GPR151 cells, at 11.2 µM, stronger effect = higher value;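 note: 0% = median of compound wells and 100% = cells with positive control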
Sequence (Q8TDV0 whole entry, looked up): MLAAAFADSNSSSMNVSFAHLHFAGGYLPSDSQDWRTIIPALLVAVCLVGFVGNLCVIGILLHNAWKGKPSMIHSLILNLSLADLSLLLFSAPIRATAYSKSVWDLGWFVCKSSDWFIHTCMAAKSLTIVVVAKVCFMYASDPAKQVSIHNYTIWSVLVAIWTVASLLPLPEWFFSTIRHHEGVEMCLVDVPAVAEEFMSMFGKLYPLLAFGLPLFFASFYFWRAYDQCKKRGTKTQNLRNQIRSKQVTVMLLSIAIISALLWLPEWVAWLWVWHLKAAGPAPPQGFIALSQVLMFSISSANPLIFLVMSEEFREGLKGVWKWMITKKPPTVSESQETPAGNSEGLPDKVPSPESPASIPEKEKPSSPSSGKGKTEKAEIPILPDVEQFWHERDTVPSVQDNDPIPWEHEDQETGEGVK

Compound | activation
CCOC(=O)C(C#N)C(C#N)(C(=O)OCC)C1CCCCC1=O (stereo unspecified) | 2.95%
O=C(NNC1=NCCCCC1)c1ccc([N+](=O)[O-])cc1 | 4.83%
COc1ccc2c(c1)C(Cc1csc(C)n1)(c1ccc(F)cc1)C(=O)N2 (stereo unspecified) | 0.748%
CCC(C)OC(=O)C1=C(C)NC2=C(C(=O)CC(c3ccccc3)C2)C1c1ccccc1OCc1ccccc1 (stereo unspecified) | 1.93%
COc1ccccc1/C=C/CN1CCNC(=O)C1CC(=O)NC1CC1 (stereo unspecified) | -1.56%
c1cncc(Nc2nc(NC3CC3)c3ncn(C4CCCCC4)c3n2)c1 | 11.5% (active)
O=C(Nc1ccncc1NC(=O)c1ccco1)c1ccco1 | 0.598%
Cc1sc(NC(=O)Cc2ccc([N+](=O)[O-])cc2)c(C#N)c1-c1ccccc1 | -0.519%
COc1ccc(OC)c(NC(=O)CN(c2cccc(C)c2C)S(C)(=O)=O)c1 | 5.98% (active)
COc1cc(CN(C(=O)c2cncs2)C2CCCC2)cc(OC)c1OCC1CCCO1 (stereo unspecified) | -1.02%
COc1ccc(OC)c(NC(=O)CSc2nnc3[nH]c(=O)c(C)c(C)n23)c1 | 5.91% (active)
CCOC(=O)C1=C(C)N(Cc2ccco2)C(=O)C1(NC(=O)c1ccccc1)C(F)(F)F (stereo unspecified) | 0.126%
CN(C)S(=O)(=O)Nc1ccc(N2CCC(NCc3cc4ccccc4[nH]3)CC2)cc1 | -0.741%
CC12CCC(C(=O)Nc3ncc(Cl)cc3Cl)(CC1=O)C2(C)C (stereo unspecified) | 5.35% (active)
CC(C)(C)c1ccc(C(=O)NCCC(=O)NCCc2ccccc2)cc1 | 0.46%
O=C(Nc1ccccc1)c1cnc(NCCN2CCOCC2)s1 | -2.52%
CCCC(=O)Oc1ccc2c(-c3ccccc3)cc(=O)oc2c1 | 1.03%
CC(C)CC(=O)NC(=S)Nc1ccc(F)cc1F | 2.41%
COCCNC(=O)c1cn(C[C@H]2CCCN(C(=O)c3conc3C)C2)nn1 | 1.06%
CNC(=O)Cn1ncc2c3ccccc3n(Cc3ccccc3)c2c1=O | 0.452%
COc1ccccc1-c1cc(N)n(S(=O)(=O)c2ccccc2)n1 | -0.0893%
Cn1c(=NC(=O)CN2C(=O)CCC2=O)sc2cc([N+](=O)[O-])ccc21 | 1.44%
CCc1ccc(CN2CCc3nnc(-c4ccccc4)n3CC2)o1 | -0.804%

Compound | activation
CCC(C(=O)N1CCN(C)CC1)n1c(C)c2cnn(-c3ccccc3)c(=O)c2c1C (stereo unspecified) | -1.42%
CCCC1CCC(c2ccc(-c3ccc(CC)cn3)cc2F)CC1 (stereo unspecified) | 3.24%
CCOC(=O)c1cnc2c(OC)cccc2c1Nc1ccc(Oc2ccccc2)cc1 | -0.414%
COc1ccc([C@H](O)[C@@H]2CCCN(C(=O)OC(C)(C)C)C2)cc1 | 0.253%
FC(F)(F)c1ccc(Nc2nc(NC3CC3)c3ncn(C4CCCCC4)c3n2)cc1 | 0.642%
Cn1c2ccccc2c2nnc(SCC(=O)Nc3ccc(Cl)cn3)nc21 | -1.79%
Cc1ccc(-n2cc(-c3ccccc3)c3c(N4CC(C)OC(C)C4)ncnc32)cc1 (stereo unspecified) | 7.76% (active)
CCCN1C(=O)c2ccc(C(=O)Nc3ccc(C(C)=O)cc3)cc2C1=O | 6.33% (active)
C=CCn1cnc2sc(C)c(-c3ccc(Cl)cc3)c2c1=O | 1.23%
COc1ccc(N2C(=O)CN(C(=O)c3cc(C(F)(F)F)[nH]n3)CC23CCCC3)cc1 | -0.225%
COc1ccccc1N1CCN(c2ncnc3sc(C(=O)Nc4ccc5c(c4)OCCO5)c(C)c23)CC1 | -0.8%
CCOC(=O)c1c(NC(=O)Nc2cccc(Cl)c2)sc2c1CCCC2 | 0.0535%
CCOc1c(Cl)cc(CNCc2ccccc2)cc1OC | 5.18% (active)
CCSc1c(O)cnn(-c2ccccc2)c1=O | 0.94%
CCCOc1ccc([N+](=O)[O-])cc1C=C1C(=O)NC(=O)NC1=O | 5.32% (active)
Cc1ccc(C2=N/C(=C\c3cccc(Cl)c3)C(=O)O2)cc1 | -1.7%
CCOC(=O)C1=C(c2ccccc2)S/C(=C2/C(=S)C(C)(C)N(C(C)=O)c3cc(C)c(C)cc32)S1 | 1.9%
CCc1cc2c(=O)c(-c3ccc4c(c3)OCCCO4)coc2cc1OC(=O)N1CCOCC1 | 8.05% (active)
O=S(=O)(NCc1csc(-c2cccnc2)n1)c1ccc2ccccc2c1 | 5.9% (active)
CCOc1ccc(OCCOCCN2CC(C)OC(C)C2)cc1 (stereo unspecified) | -1.18%
O=C(Nc1cccc(Cl)c1)N(C1=NCCC1)c1ccc(Cl)cc1 | 0.148%
O=C(c1cccc(NS(=O)(=O)c2ccc(Cl)cc2)c1)N1CCCC1 | -1.72%
Cc1nc(CNCc2ccc(OCC(O)CN(C)Cc3ccccc3)cc2)n[nH]1 (stereo unspecified) | 0.224%

Compound | activation
CCC(/C=C1\Sc2ccc(-c3ccccc3)cc2N1CC)=C\c1sc2ccc3ccccc3c2[n+]1CC | -0.19%
CCOC(=O)c1oc2ccc(C=O)c(Cl)c2c1C | 0.651%
CCC[C@@H]1NC(=O)[C@@H]2C[C@H](NCc3nc(-c4ccc(F)cc4)cs3)CN2C1=O | 5.66% (active)
CCOc1cc2c(cc1OCC)C(c1cc(F)c(F)c(F)c1)NCC2 (stereo unspecified) | -0.242%
CCOc1ccc(NC(=O)COc2ccc(C)cc2C)cc1 | 0.102%
COc1ccc2ccccc2c1CN1CCc2nnc(C(C)NC(=O)C(C)C)n2CC1 (stereo unspecified) | 1.9%
OCCCNC(=S)Nc1ccccc1F | 0.421%
COc1ccc(C2/C(=C(\O)c3ccc(Br)cc3)C(=O)C(=O)N2c2nccs2)cc1OC (stereo unspecified) | -0.318%
Cc1ccc(CNC(=O)CSc2nc3ccccc3c(=O)n2CC2CCC(C(=O)NCc3ccco3)CC2)cc1 (stereo unspecified) | -0.182%
CC(=O)N1CCc2c(sc(NC(=O)CCS(=O)(=O)c3ccccc3)c2C#N)C1 | -0.234%
CCOC(=O)c1ccc(NC(=O)c2nn(Cc3ccccc3)c(=O)c3ccccc23)cc1 | -0.0773%
Cc1cc2[nH]c(=O)c(=O)[nH]c2cc1S(=O)(=O)Nc1ccc(Br)cc1F | 1.29%
Cc1ccc(C2=NN(C(=O)CCC(=O)O)C(c3ccc(C)cc3)C2)cc1 (stereo unspecified) | -1.19%
Cc1cccc(CN2CCN3C(=O)[C@H](Cc4cnc[nH]4)NC(=O)[C@H]3C2)n1 | 0.592%
CCOC(=O)c1sc(NC(C)=O)c(C#N)c1C | -1.06% and -0.982%
O=C(NCCc1ccc(N2CCCC2)cc1)c1ccc(F)cc1 | 0.277%
CCOc1ccc(NC(=O)Nc2ccc(N(C)C(C)=O)cc2)cc1 | 6.4% (active)
O=C(O)CN1C(=O)CC(N2C(=O)/C(=C/c3ccc(F)cc3)SC2=S)C1=O (stereo unspecified) | -1.59%
Cc1ccc(Nc2cc(C)nc3nncn23)cc1 | -0.458%
O=[N+]([O-])c1ccc(S(=O)(=O)NCCc2ccccc2)cc1 | 0.345%
O=C(C1CC1)N1CC[C@H]2[C@H](CCCN2C/C=C/c2ccco2)C1 | 0.174%
COc1cccc(NC(=O)c2sc3ncn(CC(=O)Nc4ccccc4OC)c(=O)c3c2C)c1 | 0.463%
COc1ccc(C(=O)C2CCN(CC(N)=O)CC2)cc1 | -1.68%

Compound | activation
O=C1Cc2cc(S(=O)(=O)Nc3ccc(C(F)(F)F)cc3)cc3c2N1CCC3 | -0.781%
CCN(CC)C(=O)C1CCCN(c2nc3ncnc(NCCc4ccc(OC)cc4)c3[nH]2)C1 (stereo unspecified) | 0.885%
COc1ccc(/C=N/NC(=O)CN(C)C(=O)c2ccccc2)cc1 | -1.44%
Cc1ccc(C)c(OCCOCCNCCN)c1C | 0.982%
CCCOC(=O)COc1ccc2c(C)cc(=O)oc2c1 | -0.0136%
Cc1ccc(C2=NC(c3ccc(F)cc3)NC(c3cc(Cl)ccc3O)C2)cc1 (stereo unspecified) | 1.41%
COc1cccc(C(=O)NC(=S)Nc2ccc(OC)cc2OC)c1 | 10.4% (active)
CC(Oc1cccc(Cl)c1)C(=O)O/N=C(\N)c1ccncc1 (stereo unspecified) | -0.652%
COc1ccc(C(=O)COC(=O)C(Cc2ccccc2)NC(=O)c2ccco2)cc1 (stereo unspecified) | 6.4% (active)
COc1cc2c(cc1/C=C(\C#N)c1nc3ccccc3[nH]1)OCO2 | 0.566%
C=CCn1c(=O)c2ccc(C(=O)NCc3ccc4c(c3)OCO4)cc2n(CC(N)=O)c1=O | 10.5% (active)
CCCCOC(=O)C1=C(C)NC2=C(C(=O)CCC2)C1c1cccc([N+](=O)[O-])c1 (stereo unspecified) | 6.33% (active)
CC1=C(C(=O)Nc2nc3ccc(Br)cc3s2)C(c2ccccc2C)C2=C(CC(C)(C)CC2=O)N1 (stereo unspecified) | 1.38%
COC(=O)c1c(-c2ccccc2)csc1NC(=O)c1ccc(OC)c([N+](=O)[O-])c1 | 6.64% (active)
CC(C)n1c(Nc2ccc3ncccc3c2)nc2c(N)ncnc21 | 0.875%
Cc1cccnc1-c1ccc2c(c1)CC(CNC(=O)[C@@H]1CCC(=O)N1)O2 (stereo partly specified) | 0.168%
COc1cccc(NC(=O)c2cc([N+](=O)[O-])ccc2NC(=O)CNCc2cccnc2)c1 | -1.03%
Nc1nc(NC(=O)/C=C/c2ccccc2)nn1-c1ccccc1 | 0.0795%
Cc1cnc(CNC(=O)c2ccc3cncc(-c4cc5ccccc5o4)c3n2)cn1 | -1.58%
Cc1cccc(NC(=O)/C(=C\c2ccco2)NC(=O)c2ccccc2Br)c1 | 2.08%
O=C(CC1C(=O)NCCN1Cc1ccc2ccccc2c1)NCCCn1cccn1 (stereo unspecified) | 5.94% (active)
O=C(NCCc1ccccc1)c1ccc2c(c1)NC(=O)C(CS(=O)(=O)Cc1cccc(F)c1)N2 (stereo unspecified) | -0.907%
